According to PubChem BioAssay (NCATS):
Inconclusive results are not listed. The source made the active and inactive calls. Unless noted, calls come from the whole dose curve; as a rule, active = well fitted curve in either direction with a large enough effect (not every such curve was filed as active); inconclusive = small, poorly fitted or top-dose-only effect, or another doubt; inactive = flat fitted curve, though single readings scatter.

Key:
[1] = target: Lysosomal acid glucosylceramidase (Homo sapiens) (UniProt P04062); experiment: Glucocerebrosidase-p2 (AID 348; in the data active = potency below about 10 µM; note: potency is the fitted concentration of half-maximal effect); conditions: purified GBA, blue fluorogenic substrate, 40 min
Sequence of Lysosomal acid glucosylceramidase (Homo sapiens) (P04062 whole entry, looked up): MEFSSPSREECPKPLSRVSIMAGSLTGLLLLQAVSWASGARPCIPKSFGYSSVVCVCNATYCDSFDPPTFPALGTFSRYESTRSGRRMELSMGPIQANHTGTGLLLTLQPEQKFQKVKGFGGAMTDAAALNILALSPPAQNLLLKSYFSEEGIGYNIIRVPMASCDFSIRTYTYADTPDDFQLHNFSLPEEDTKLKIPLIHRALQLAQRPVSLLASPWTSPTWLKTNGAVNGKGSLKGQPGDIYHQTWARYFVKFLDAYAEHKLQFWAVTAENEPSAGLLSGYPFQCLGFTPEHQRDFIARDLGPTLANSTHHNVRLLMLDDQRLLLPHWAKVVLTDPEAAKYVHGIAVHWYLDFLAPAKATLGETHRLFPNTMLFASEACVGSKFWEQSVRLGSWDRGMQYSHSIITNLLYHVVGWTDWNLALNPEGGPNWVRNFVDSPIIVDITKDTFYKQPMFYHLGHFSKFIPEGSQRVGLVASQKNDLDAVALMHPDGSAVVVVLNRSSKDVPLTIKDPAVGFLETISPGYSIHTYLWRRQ
Method in brief: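 Compounds titrated from 0.6 nM upwards against 0.2 nM enzyme in pH 5.9 citric acid/KH2PO4, taurocholate, tween-20; blue fluorogenic substrate 80 uM, 40 min room temperature, stopped and read Ex 365/Em 440 for AC50.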

[2] = AP1 Signaling Pathway (AID 357); conditions: ME-180 AP-1-bla reporter, EGF-induced, beta-lactamase ratio, 5 h; at 7.69 µM (top of the series) unless noted;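 note: ME-180 reporter cells stimulated with EGF at its EC50 level; % is set by controls: 0 for no effect and ±100 for the full control effect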
Method in brief: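 Modulation of EGF-driven AP-1 transcription was assessed with a beta-lactamase reporter in ME-180 cells. Compound and EC50 EGF were co-incubated 5 hours at 37 °C before 2.5-hour CCF4 loading at room temperature and dual-emission reading.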

[3] = target: Cytochrome P450 1A2 (Homo sapiens) (UniProt P05177); experiment: p450-cyp1a2 (AID 410; calls by dose curve; note: potency is the fitted concentration of half-maximal effect;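 for activity change, negative = inhibition: -100% = full effect of reference inhibitor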); conditions: recombinant CYP1A2, luciferin-ME demethylation, luminescence; series mostly up to 57 µM
Sequence of Cytochrome P450 1A2 (Homo sapiens) (P05177 whole entry, looked up): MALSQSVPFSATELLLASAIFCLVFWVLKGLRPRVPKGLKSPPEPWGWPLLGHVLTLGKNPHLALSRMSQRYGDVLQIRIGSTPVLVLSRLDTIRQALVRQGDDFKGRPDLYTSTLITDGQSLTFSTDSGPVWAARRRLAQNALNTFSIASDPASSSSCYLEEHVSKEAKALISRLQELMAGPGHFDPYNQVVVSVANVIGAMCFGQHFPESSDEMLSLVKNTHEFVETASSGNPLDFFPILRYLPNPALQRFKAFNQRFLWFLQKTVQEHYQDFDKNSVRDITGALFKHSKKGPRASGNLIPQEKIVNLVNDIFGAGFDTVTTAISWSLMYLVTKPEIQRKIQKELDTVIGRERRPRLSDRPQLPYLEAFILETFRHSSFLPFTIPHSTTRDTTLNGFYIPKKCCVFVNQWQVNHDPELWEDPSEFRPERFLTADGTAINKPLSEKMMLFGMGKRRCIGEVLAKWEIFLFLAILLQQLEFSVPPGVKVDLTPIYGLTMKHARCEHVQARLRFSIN
Method in brief: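 Human CYP1A2 (20nM) demethylated Luciferin-ME at its Km (100uM) in 100mM KPO4. After 10 min compound preincubation, NADPH regeneration ran the reaction 60 min at room temperature. Luciferin was read by luminescence, normalized to 57 uM furafylline.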

[4] = NFAT Signaling Pathway (AID 444); conditions: Jurkat NFAT-bla M1, carbachol, beta-lactamase ratio, 5 h; at 7.69 µM (top of the series) unless noted;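 note: carbachol stimulus at about its EC50 of 1 µM final; % is set by controls: 0 for no effect and ±100 for the full control effect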
Method in brief: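 Jurkat cells carrying an NFAT-driven β-lactamase reporter and co-transfected muscarinic M1 receptor were treated with compound plus carbachol (1 uM final, an EC50 level) for 5 h at 37 °C. CCF4 loading followed for 1 h at RT; 460/530 nm ratio gave %activity.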

[5] = Stat Signaling Pathway (AID 446); conditions: ME-180 SIE beta-lactamase reporter, IL-6 stimulated, 5 h; at 7.69 µM (top of the series) unless noted;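 note: ME-180 cervical cancer cells given 40 pM IL-6 alongside compound; SIE-controlled beta-lactamase reporter measured as 460/530 nm FRET emission ratio; % is set by controls: 0 for no effect and ±100 for the full control effect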
Method in brief: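 ME-180 SIE-bla cells; overnight plating; cpd + IL-6 40 pM, 5 h, 37 C; LiveBLAzer 2.5 h RT; 460/530 nm emission ratio. Normalized to 300 pM IL-6 and 125 nM JAK inhibitor controls.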

[6] = target: Glucocorticoid receptor (Homo sapiens) (UniProt P04150); experiment: GR-GFP Redistribution (AID 450;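 active = compounds whose dose series gives a full or clear partial fitted curve of increased nuclear translocation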; note: potency is the fitted concentration of half-maximal effect); conditions: U2OS GR-GFP nuclear translocation, laser cytometry, 2 h
Sequence of Glucocorticoid receptor (Homo sapiens) (P04150 whole entry, looked up, the tested form may be a part): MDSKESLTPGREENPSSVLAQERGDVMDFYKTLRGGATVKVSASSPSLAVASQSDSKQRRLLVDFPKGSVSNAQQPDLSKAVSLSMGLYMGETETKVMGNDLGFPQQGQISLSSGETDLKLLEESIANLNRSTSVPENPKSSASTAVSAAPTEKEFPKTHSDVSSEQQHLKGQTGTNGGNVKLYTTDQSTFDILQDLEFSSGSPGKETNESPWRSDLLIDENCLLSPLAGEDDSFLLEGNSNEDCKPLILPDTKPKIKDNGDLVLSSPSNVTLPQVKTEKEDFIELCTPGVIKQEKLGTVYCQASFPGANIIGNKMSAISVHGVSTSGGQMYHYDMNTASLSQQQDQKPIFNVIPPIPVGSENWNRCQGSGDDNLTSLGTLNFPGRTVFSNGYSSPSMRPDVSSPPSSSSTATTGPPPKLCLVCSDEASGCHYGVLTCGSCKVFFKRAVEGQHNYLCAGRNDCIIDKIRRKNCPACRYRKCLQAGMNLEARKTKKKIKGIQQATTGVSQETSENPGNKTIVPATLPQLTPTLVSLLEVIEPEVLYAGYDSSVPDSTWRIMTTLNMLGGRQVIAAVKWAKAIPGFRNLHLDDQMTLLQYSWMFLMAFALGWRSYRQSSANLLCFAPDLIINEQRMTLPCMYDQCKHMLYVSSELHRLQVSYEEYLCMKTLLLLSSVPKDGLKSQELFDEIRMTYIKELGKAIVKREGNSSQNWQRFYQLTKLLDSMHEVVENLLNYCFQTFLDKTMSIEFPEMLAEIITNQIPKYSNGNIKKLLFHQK

[7] = target: Glucocorticoid receptor (Homo sapiens) (UniProt P04150); experiment: GR-EFC Redistribution (AID 451; calls by dose curve; note: potency is the fitted concentration of half-maximal effect); conditions: CHO-K1 GR-EFC translocation, beta-gal luminescence, 2 h
Method in brief: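 CHO-K1 cells stably expressing nuclear-localized β-gal enzyme acceptor and GR fused C-terminally to the enzyme donor fragment; ligand-driven nuclear translocation restores β-gal by complementation. Compounds titrated up to 46 uM final, 2 h at 37 °C; luminescence read.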

[8] = target: Mitogen-activated protein kinase 10 (Mus musculus) (UniProt Q61831); experiment: JNK3 AlphaScreen Assay (AID 530); conditions: JNK3 lysate, c-Jun phosphorylation; series mostly up to 57.1 µM;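 note: kinase came from lysate of stimulated human HepG2 cells; signal reports phosphorylation of biotinylated GST-cJun 1-79 at Ser73 with 10 µM ATP; % is set by controls: 0 for no effect and ±100 for the full control effect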
Method in brief: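 JNK3 came from HepG2 lysates pre-activated with IL-1beta and TNF-alpha and phosphorylated biotinylated GST-cJun (1-79) at 10 uM ATP, pH 7.6, room temperature. Compounds were titrated. AlphaScreen signal used anti-phospho-cJun (Ser73) antibody.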

[9] = target: Cytochrome P450 3A4 (Homo sapiens) (UniProt P08684); experiment: qHTS Assay for Activators of Cytochrome P450 3A4 (AID 885; active = well fitted curve in the direction sought with a large enough effect; an effect the other way counts as inactive or inconclusive; note: nearly all actives have a fitted effect of over 65% in size); conditions: recombinant CYP3A4, Luciferin-PPXE luminescence, 60 min; series mostly up to 57.1 µM
Sequence of Cytochrome P450 3A4 (Homo sapiens) (P08684 whole entry, looked up): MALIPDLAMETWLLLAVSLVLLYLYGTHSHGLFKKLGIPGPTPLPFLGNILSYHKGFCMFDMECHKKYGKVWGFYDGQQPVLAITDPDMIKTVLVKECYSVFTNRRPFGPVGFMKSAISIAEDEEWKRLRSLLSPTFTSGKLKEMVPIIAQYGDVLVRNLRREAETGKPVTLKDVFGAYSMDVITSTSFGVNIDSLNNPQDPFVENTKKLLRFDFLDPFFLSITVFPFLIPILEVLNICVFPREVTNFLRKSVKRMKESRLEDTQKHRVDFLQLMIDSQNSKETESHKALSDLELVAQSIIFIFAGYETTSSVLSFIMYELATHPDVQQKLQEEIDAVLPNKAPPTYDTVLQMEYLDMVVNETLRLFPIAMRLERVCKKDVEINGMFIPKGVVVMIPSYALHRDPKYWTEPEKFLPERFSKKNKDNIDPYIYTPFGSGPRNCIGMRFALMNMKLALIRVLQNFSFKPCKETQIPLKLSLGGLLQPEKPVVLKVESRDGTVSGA
Method in brief: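 20nM CYP3A4 + 25uM Luciferin-PPXE (=KM), 200mM KPO4; cpd 10 min RT; NADPH regen, 60 min RT; stop w/ detection buffer, 20 min; luminescence. Normalized to 57 uM ketoconazole.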

[10] = Confirmation and Secondary Assay for Modulators of Hemoglobin Beta Chain Splicing at IVS2 654 locus (AID 910; active = well fitted curve in the direction sought with a large enough effect; an effect the other way counts as inactive or inconclusive;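 note: per-well total GFP intensity by laser scanning cytometry after 2-day treatment; % of control where 0% means no effect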); conditions: HeLa EGFP-654 splicing reporter, GFP fluorescence, 48 h; series mostly up to 38.3 µM
Method in brief: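 HeLa cells stably carrying EGFP interrupted by mutant beta-globin IVS2-654 intron (CMV-driven) were treated with compound for 2 days at 37C; corrected splicing was scored as total peak GFP intensity per well (488 nm excitation, 500-520 nm emission).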

[11] = Confirmation and Secondary Assay for Modulators of Hemoglobin Beta Chain Splicing at IVS2 705 locus (AID 930; active = well fitted curve in the direction sought with a large enough effect; an effect the other way counts as inactive or inconclusive;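 note: HeLa cells stably expressing the EGFP-705 splicing reporter; GFP fluorescence per well restored by corrected splicing of the IVS2-705 intron in EGFP; % of control where 0% means no effect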); conditions: HeLa EGFP-705 splicing reporter, GFP fluorescence, 48 h; series mostly up to 38.3 µM
Method in brief: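 HeLa IVS2-705 EGFP reporter cells, 500/well, compound 2 d at 37C; correct splicing yields fluorescent EGFP. Control: 500 nM antisense PNA. Read-out: total peak GFP intensity.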

[12] = qHTS Assay for Lipid Storage Modulators (AID 1519; calls by dose curve); conditions: Drosophila S3 cells, BODIPY lipid droplet/cell ratio, laser cytometry, cells loaded with oleic acid; for activity change, negative = inhibition: at 57.5 µM (top of the series)
Method in brief: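 Cells seeded at 5,000 per well were treated with compounds over a concentration series and loaded with oleic acid (400 uM, as added). Lipid droplet fluorescence (488 nm excitation, 500-530 nm channel) was read by laser-scanning cytometry and normalized to 20 uM Triacsin C.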

[13] = Primary qHTS for small molecule stabilizers of the endoplasmic reticulum resident proteome: Secreted ER Calcium Modulated Protein (SERCaMP) assay (AID 1508630; active = well fitted curve in the direction sought with a large enough effect; an effect the other way counts as inactive or inconclusive; note: % is set by controls: 0 for no effect and ±100 for the full control effect); conditions: SH-SY5Y GLuc-SERCaMP (Gaussia luciferase released on ER calcium loss) secretion, thapsigargin, luminescence; series mostly up to 38.4 µM
Method in brief: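 GLuc-SERCaMP-expressing SH-SY5Y cells, pretreated 16 h with compound, are challenged with thapsigargin to empty ER calcium stores; after 4 h, coelenterazine is added directly to the medium and luminescence is imaged.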

[14] = target: 3',5'-cyclic-AMP phosphodiesterase 4B (Homo sapiens) (UniProt Q07343); experiment: qHTS Assay for Inhibitors of PDE-IV (AID 607; active = well fitted activation curve with a large enough effect in the main read-out, with a control signal flat, not every such curve was filed as active; note: % of control where 0% means no effect); conditions: HEK293 ACTOne CNG channel cells, membrane potential fluorescence; series mostly up to 22.9 µM
Sequence of 3',5'-cyclic-AMP phosphodiesterase 4B (Homo sapiens) (Q07343 whole entry, looked up): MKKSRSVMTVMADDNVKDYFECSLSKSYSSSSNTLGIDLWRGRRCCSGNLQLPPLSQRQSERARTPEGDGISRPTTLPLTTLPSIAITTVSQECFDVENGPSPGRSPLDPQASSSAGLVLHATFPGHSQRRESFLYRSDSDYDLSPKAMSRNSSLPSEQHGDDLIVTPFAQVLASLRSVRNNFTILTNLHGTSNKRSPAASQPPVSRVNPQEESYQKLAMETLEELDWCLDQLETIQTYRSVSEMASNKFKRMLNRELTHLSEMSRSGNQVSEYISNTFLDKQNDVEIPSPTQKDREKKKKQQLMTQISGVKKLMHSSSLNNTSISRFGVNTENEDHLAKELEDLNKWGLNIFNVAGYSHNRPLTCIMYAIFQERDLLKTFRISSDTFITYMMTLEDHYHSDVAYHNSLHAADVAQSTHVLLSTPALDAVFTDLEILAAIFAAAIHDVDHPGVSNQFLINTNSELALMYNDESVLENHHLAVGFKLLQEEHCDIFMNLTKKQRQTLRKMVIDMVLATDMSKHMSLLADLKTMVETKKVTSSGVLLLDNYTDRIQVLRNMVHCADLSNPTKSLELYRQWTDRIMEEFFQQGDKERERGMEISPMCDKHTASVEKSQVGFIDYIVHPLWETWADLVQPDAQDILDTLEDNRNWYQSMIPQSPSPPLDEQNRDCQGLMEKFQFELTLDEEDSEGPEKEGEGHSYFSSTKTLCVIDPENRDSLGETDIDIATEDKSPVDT
Method in brief: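 ACTOne HEK293 cells carry a modified cAMP-gated CNG channel and express endogenous PDE4; plated 1000 cells/well, compounds up to 22.9 uM final. Membrane-potential dye fluorescence (ex 535/em 590) was read; parental cells received 10 uM forskolin + 100 uM RO 20-1724.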

[15] = target: Cytochrome P450 2C9 (Homo sapiens) (UniProt P11712); experiment: qHTS Assay for Inhibitors and Substrates of Cytochrome P450 2C9 (AID 883; active = well fitted curve in the direction sought with a large enough effect; an effect the other way counts as inactive or inconclusive; note: % is set by controls: 0 for no effect and ±100 for the full control effect; nearly all actives have a fitted effect of over 60% in size); conditions: recombinant CYP2C9, luciferin-H luminescence, 60 min; series mostly up to 57.1 µM
Sequence of Cytochrome P450 2C9 (Homo sapiens) (P11712 whole entry, looked up): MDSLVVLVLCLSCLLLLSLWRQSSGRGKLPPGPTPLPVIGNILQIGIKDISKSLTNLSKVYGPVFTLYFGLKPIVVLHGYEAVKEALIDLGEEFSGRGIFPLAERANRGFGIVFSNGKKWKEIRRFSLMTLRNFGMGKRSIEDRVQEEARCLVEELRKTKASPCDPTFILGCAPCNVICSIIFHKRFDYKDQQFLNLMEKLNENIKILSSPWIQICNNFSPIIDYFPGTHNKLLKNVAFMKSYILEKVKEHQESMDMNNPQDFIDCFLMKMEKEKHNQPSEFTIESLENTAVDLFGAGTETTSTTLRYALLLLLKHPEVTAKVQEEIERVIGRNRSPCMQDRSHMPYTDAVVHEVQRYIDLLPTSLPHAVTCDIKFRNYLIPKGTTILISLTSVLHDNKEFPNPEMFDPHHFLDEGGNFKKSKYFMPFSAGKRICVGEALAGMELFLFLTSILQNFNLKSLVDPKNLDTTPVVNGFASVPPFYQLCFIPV
Method in brief: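 Human CYP2C9 (10nM) hydroxylated Luciferin-H (100uM, at its KM) to luciferin in 25mM KPO4. Compound was preincubated 10 min at 37C, then NADPH regeneration started a 60 min reaction at 37C. Luminescence was read after detection reagent, normalized to 57uM sulphaphenazole.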

[16] = measured here: cell count channel max response
[17] = measured here: lipid channel max response

COc1ccccc1CNc1ncncc1-c1ccoc1
5.8%: max response [12, 17]
inactive: Potency [1] > 11.4 µM | activity change, negative = inhibition [2] -6.36% | activity change, negative = inhibition [4] -22.1% | activity, negative = inhibition [5] -4.03% | Potency [6] > 46 µM | Potency [7] > 46 µM | outcome [8] | Potency [9] | outcome [10] | outcome [11] | activity change, negative = inhibition [12] 9.08% | Potency [13]
active: Potency [3] 1.26 µM
-3.49%: max response [12, 16]

COC(=O)N1CCC2(CC1)CN(C(=O)Nc1ccccc1)C2
inactive: Potency [1] > 11.4 µM | activity change, negative = inhibition [2] -8.08% | Potency [3] | activity change, negative = inhibition [4] 8.68% | activity, negative = inhibition [5] 1.2% | Potency [7] > 46 µM | outcome [8] | Potency [14] | activity change, negative = inhibition [12] 5.14% | Potency [13]
-8.35%: max response [12, 17]
-14.6%: max response [12, 16]

O=C(Nc1ccccc1)N1CC2(CCN(C(=O)c3ccco3)CC2)C1
inactive: Potency [1] > 11.4 µM | activity change, negative = inhibition [2] -2% | Potency [3] | activity change, negative = inhibition [4] 3.9% | activity, negative = inhibition [5] 4.13% | Potency [7] > 46 µM | outcome [8] | Potency [14] | activity change, negative = inhibition [12] 5.54% | Potency [13]
21.9%: max response [12, 16]
27.1%: max response [12, 17]

Cc1noc(C)c1C(=O)N1CCC[C@@]2(CCN(c3ncccn3)C2)C1
inactive: Potency [1] > 11.4 µM | activity change, negative = inhibition [2] 2.18% | Potency [3] | activity change, negative = inhibition [4] 7.6% | activity, negative = inhibition [5] -3.95% | Potency [7] > 46 µM | outcome [8] | Potency [14] | activity change, negative = inhibition [12] -1.94% | Potency [13]
7.95%: max response [12, 16]
6.75%: max response [12, 17]

Cc1noc(C)c1C(=O)N1CCC2(CC1)CN(c1ncccn1)C2
24.4%: max response [12, 17]
15.3%: max response [12, 16]
inactive: Potency [1] > 11.4 µM | activity change, negative = inhibition [2] -8.73% | Potency [3] | activity change, negative = inhibition [4] 13.3% | activity, negative = inhibition [5] 2.57% | Potency [7] > 46 µM | outcome [8] | Potency [14] | activity change, negative = inhibition [12] 6.33% | Potency [13]

COCC(=O)N1CCC2(CC1)CCN(C(=O)Nc1cccc(F)c1)CC2
10.1%: max response [12, 16]
inactive: Potency [1] > 11.4 µM | activity change, negative = inhibition [2] 5.9% | Potency [3] | activity change, negative = inhibition [4] 3.94% | activity, negative = inhibition [5] -5.26% | Potency [7] > 46 µM | outcome [8] | Potency [14] | activity change, negative = inhibition [12] 0.649% | Potency [13]
10.7%: max response [12, 17]

COC(=O)N1CCC2(CCN(Cc3nccs3)CC2)CC1
6.91%: max response [12, 16]
inactive: Potency [1] > 11.4 µM | activity change, negative = inhibition [2] -10.7% | Potency [3] | activity change, negative = inhibition [4] -25.8% | activity, negative = inhibition [5] 0.339% | Potency [7] > 46 µM | outcome [8] | Potency [14] | activity change, negative = inhibition [12] 2.86% | Potency [13]
13.2%: max response [12, 17]

CC(=O)N1CCC2(CCN(Cc3nccs3)CC2)CC1
5.77%: max response [12, 17]
3.24%: max response [12, 16]
inactive: Potency [1] > 11.4 µM | activity change, negative = inhibition [2] 3.58% | Potency [3] | activity change, negative = inhibition [4] -2.08% | activity, negative = inhibition [5] 17% | Potency [7] > 46 µM | outcome [8] | Potency [14] | activity change, negative = inhibition [12] -0.294% | Potency [13]

CS(=O)(=O)N1CCC2(CCN(c3ccccc3)CC2)CC1
20.7%: max response [12, 16]
inactive: Potency [1] > 11.4 µM | activity change, negative = inhibition [2] 0.201% | Potency [3] | activity change, negative = inhibition [4] -7.56% | activity, negative = inhibition [5] -0.282% | Potency [7] > 46 µM | outcome [8] | Potency [14] | Potency [15] | activity change, negative = inhibition [12] 5.49% | Potency [13]
29.9%: max response [12, 17]

COc1ccc(NC(=O)N2CCC3(CC2)CCN(C(=O)c2cnccn2)CC3)cc1
inactive: Potency [1] > 11.4 µM | activity change, negative = inhibition [2] -11.1% | activity change, negative = inhibition [4] 9.86% | activity, negative = inhibition [5] 0.353% | Potency [7] > 46 µM | outcome [8] | Potency [14] | activity change, negative = inhibition [12] 7.44% | Potency [13]
18.9%: max response [12, 17]
active: Potency [3] 10 µM
7.1%: max response [12, 16]

O=C(c1cc(C(F)(F)F)cc(C(F)(F)F)c1)N1CCC2(CCN(Cc3nccs3)CC2)CC1
inactive: Potency [1] > 11.4 µM | activity change, negative = inhibition [2] -2.3% | Potency [3] | activity change, negative = inhibition [4] -17.7% | activity, negative = inhibition [5] -29.1% | Potency [7] > 46 µM | outcome [8] | Potency [14] | activity change, negative = inhibition [12] 1.84% | Potency [13]
16.9%: max response [12, 16]
21.6%: max response [12, 17]

Cc1noc(C)c1C(=O)N1CCC[C@@]2(CCN(C(=O)NC(C)C)C2)C1
18.4%: max response [12, 17]
13.4%: max response [12, 16]
inactive: Potency [1] > 11.4 µM | activity change, negative = inhibition [2] -0.0457% | Potency [3] | activity change, negative = inhibition [4] 7.59% | activity, negative = inhibition [5] -12.3% | Potency [7] > 46 µM | outcome [8] | Potency [14] | activity change, negative = inhibition [12] 3.68% | Potency [13]

COc1ccccc1CN1CCCC2(CCNCC2)C1
4.5%: max response [12, 16]
inactive: Potency [1] > 11.4 µM | activity change, negative = inhibition [2] -7.6% | Potency [3] | activity change, negative = inhibition [4] -29.2% | activity, negative = inhibition [5] 2.38% | Potency [7] > 46 µM | outcome [8] | Potency [14] | activity change, negative = inhibition [12] 6.8% | Potency [13]
14.4%: max response [12, 17]

O=C(Nc1ccccc1)N1CCC2(CC1)CCN(C(=O)c1csnn1)CC2
inactive: Potency [1] > 11.4 µM | activity change, negative = inhibition [2] -1.74% | Potency [3] | activity change, negative = inhibition [4] 11.2% | activity, negative = inhibition [5] -9.72% | Potency [7] > 46 µM | outcome [8] | Potency [14] | activity change, negative = inhibition [12] 4.48% | Potency [13]
16.6%: max response [12, 16]
23.2%: max response [12, 17]
